Laboratory results reported in PubChem BioAssay (Tox21).
Values joined by “and” are separate entries in the source; they are usually repeats but may differ in a detail not shown here. Equal values may be shown once. Records with an inconclusive call do not appear. Entries that show only a call come without a potency. Where a structure was tested more than once in an assay, its records may differ in their call. Active and inactive are the calls of the source. Unless noted, the call rests on the fitted dose curve; in most records, active means well fitted curve in the direction sought with a large enough effect in the repeat runs; inconclusive means weak or mixed curves; inactive means no such curve, though single readings can be large; an effect the other way counts as inactive or inconclusive.

What was measured:
[1] = molecular target: Acetylcholinesterase (Homo sapiens) (UniProt P22303); assay: Acetylcholinesterase (AChE) small molecule antagonists: fluorescence cell-based qHTS assay (AID 1347398; calls by dose curve; further: nearly all actives have a fitted effect of over 50% in size); conditions: SH-SY5Y cells; Potency: AChE activity; series mostly up to 115 µM
Method in brief: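 Cells (SH-SY5Y) attached overnight, were dosed with compound or DMSO vehicle for 30 min at 37 C, and then incubated 40 min at room temperature with acetylthiocholine and Thiolite Green; green fluorescence indexed AChE activity.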

[2] = molecular target: Acetylcholinesterase (Homo sapiens) (UniProt P22303); assay: Acetylcholinesterase (AChE) small molecule antagonists: enzyme-based qHTS assay with human liver microsomes (AID 1347399; calls by dose curve; further: nearly all actives have a fitted effect of over 60% in size; further: potency means the concentration at half of the fitted maximal effect); conditions: Potency: qHTS inhibition; series mostly up to 115 µM
Method in brief: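 Recombinant human AChE (50 mU/mL in the enzyme mix) and human liver microsomes (0.25 mg/mL final) were preincubated with compound and NADPH (0.25 mg/mL final) for 30 min at 37 C. Acetylthiocholine/DTNB was then added; thiocholine was read colorimetrically after 10 min at room temperature.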

[3] = molecular target: Cytochrome P450 2C19 (Homo sapiens) (UniProt P33261); assay: Cytochrome P450 Family 2 Subfamily C Member 19 (CYP2C19) small molecule antagonists: luciferase reporter qHTS assay (AID 1671197); conditions: P450-Glo CYP2C19 enzyme, luciferin luminescence, 1 h; series mostly up to 115 µM; further: nearly all actives have a fitted effect of over 65% in size; further: potency means the concentration at half of the fitted maximal effect
Method in brief: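 Light output is proportional to CYP2C19 activity: proluciferin substrate is converted to luciferin, then detected by a luciferin detection reagent that also stops the 1 h, 37C NADPH-driven reaction. Ketoconazole serves as positive control.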

[4] = molecular target: Cytochrome P450 2C9 (Homo sapiens) (UniProt P11712); assay: Cytochrome P450 Family 2 Subfamily C Member 9 (CYP2C9) small molecule antagonists: luciferase reporter qHTS assay (AID 1671198); conditions: P450-Glo CYP2C9 enzyme assay, luciferin luminescence; series mostly up to 115 µM; further: nearly all actives have a fitted effect of over 50% in size; further: potency means the concentration at half of the fitted maximal effect
Method in brief: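 P450-Glo proluciferin substrate with CYP2C9 enzyme; 10 min RT preincubation, then NADPH regeneration 1 h at 37C; luciferin detection reagent 20 min RT, luminescence in relative luminescence units.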

[5] = molecular target: Voltage-gated inwardly rectifying potassium channel KCNH2 (Homo sapiens) (UniProt Q12809); assay: Human Ether-a-go-go-Related Gene (hERG) channel small molecule antagonists: fluorescence cell-based qHTS assay (AID 1671200); conditions: hERG-U2OS cells, FluxOR thallium flux fluorescence; series mostly up to 76.8 µM; further: nearly all actives have a fitted effect of over 50% in size; further: potency means the concentration at half of the fitted maximal effect;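 on activity change, negative = inhibition: hERG-expressing U2OS cells given a thallium stimulus after FluxOR II dye loading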
Method in brief: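 Cell line hERG-U2OS; dye FluxOR II, 1 h RT dark; Tl+ stimulus; ex 480/em 540 nm, read each second for 2 min.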

[6] = molecular target: Cytochrome P450 3A4 (Homo sapiens) (UniProt P08684); assay: Cytochrome P450 Family 3 Subfamily A Member 4 (CYP3A4) small molecule antagonists: luciferase reporter qHTS assay (AID 1671201); conditions: P450-Glo CYP3A4 enzyme, luciferin luminescence, 1 h; series mostly up to 115 µM; further: nearly all actives have a fitted effect of over 50% in size; further: potency means the concentration at half of the fitted maximal effect
Method in brief: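 Room-temperature assay throughout: 10 min compound–enzyme/substrate preincubation, 1 h reaction after NADPH regeneration solution, 20 min detection. Luciferin formed from proluciferin substrate is quantified by luminescence.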

[7] = molecular target: Cytochrome P450 2D6 (Homo sapiens) (UniProt P10635); assay: Cytochrome P450 Family 2 Subfamily D Member 6 (CYP2D6) small molecule antagonists: luciferase reporter qHTS assay (AID 1671196); conditions: P450-Glo CYP2D6 enzyme assay, luciferin luminescence, 1 h; series mostly up to 115 µM; further: nearly all actives have a fitted effect of over 50% in size; further: potency means the concentration at half of the fitted maximal effect
Method in brief: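 Luminogenic proluciferin substrate, CYP2D6 enzyme; 10 min RT preincubation with compound, NADPH regeneration system added, 1 h RT. Stop/detection reagent, 20 min RT, luminescence read (RLU). Signal proportional to CYP activity.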

[8] = molecular target: Cytochrome P450 1A2 (Homo sapiens) (UniProt P05177); assay: Cytochrome P450 Family 1 Subfamily A Member 2 (CYP1A2) small molecule antagonists: luciferase reporter qHTS assay (AID 1671199); conditions: P450-Glo CYP1A2 enzyme, luciferin luminescence, 1 h; series mostly up to 115 µM; further: nearly all actives have a fitted effect of over 50% in size; further: potency means the concentration at half of the fitted maximal effect
Method in brief: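 Luminescence readout (relative luminescence units) after luciferin detection reagent, 20 min RT. Preceded by 1 h room-temperature CYP1A2 reaction with NADPH regeneration solution following 10 min compound preincubation with enzyme and proluciferin substrate. Furafylline positive control.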

Chain of Cytochrome P450 1A2 (Homo sapiens) (P05177 whole entry, looked up): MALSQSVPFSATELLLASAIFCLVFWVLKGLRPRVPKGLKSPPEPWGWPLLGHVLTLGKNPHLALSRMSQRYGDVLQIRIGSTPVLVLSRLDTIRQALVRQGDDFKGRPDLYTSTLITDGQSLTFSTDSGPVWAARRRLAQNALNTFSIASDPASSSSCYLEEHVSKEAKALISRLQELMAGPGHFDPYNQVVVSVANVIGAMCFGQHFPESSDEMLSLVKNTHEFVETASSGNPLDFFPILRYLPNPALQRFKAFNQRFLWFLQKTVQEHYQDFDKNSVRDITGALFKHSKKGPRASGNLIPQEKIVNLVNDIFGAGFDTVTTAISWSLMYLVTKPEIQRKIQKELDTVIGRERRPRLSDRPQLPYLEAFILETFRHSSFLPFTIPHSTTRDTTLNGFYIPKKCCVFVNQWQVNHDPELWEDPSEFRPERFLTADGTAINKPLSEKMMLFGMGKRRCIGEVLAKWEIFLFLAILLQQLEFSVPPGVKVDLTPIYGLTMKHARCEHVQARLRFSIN
Chain of Acetylcholinesterase (Homo sapiens) (P22303 whole entry, looked up): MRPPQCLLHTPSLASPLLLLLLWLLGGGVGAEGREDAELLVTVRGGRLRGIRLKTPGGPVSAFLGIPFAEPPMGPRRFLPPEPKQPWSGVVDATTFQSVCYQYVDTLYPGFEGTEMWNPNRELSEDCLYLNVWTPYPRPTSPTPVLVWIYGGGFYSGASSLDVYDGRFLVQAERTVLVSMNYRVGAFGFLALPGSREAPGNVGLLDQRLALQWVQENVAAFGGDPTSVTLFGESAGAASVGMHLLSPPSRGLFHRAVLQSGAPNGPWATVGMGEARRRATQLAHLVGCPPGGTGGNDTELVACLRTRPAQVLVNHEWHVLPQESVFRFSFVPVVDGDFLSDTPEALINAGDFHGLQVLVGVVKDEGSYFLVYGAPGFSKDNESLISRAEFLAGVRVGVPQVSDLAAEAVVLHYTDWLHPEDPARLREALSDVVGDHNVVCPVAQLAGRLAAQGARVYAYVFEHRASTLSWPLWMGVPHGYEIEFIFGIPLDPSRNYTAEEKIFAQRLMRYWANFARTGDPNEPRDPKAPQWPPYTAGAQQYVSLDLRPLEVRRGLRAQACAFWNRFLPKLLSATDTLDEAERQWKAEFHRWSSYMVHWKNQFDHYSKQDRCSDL
Chain of Cytochrome P450 3A4 (Homo sapiens) (P08684 whole entry, looked up): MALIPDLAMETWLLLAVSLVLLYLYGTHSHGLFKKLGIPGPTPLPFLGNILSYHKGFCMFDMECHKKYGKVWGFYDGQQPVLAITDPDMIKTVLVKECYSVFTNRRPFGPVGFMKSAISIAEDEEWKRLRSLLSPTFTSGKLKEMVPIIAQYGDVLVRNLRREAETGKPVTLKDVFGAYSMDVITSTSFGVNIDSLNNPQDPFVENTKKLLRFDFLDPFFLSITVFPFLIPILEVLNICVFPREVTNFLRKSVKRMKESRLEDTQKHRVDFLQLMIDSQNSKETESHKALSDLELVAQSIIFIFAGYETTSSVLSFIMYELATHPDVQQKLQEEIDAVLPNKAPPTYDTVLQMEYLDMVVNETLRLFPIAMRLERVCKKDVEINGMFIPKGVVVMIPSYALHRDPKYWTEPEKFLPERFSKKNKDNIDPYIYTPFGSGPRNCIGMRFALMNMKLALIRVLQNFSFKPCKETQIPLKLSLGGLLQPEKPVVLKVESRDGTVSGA
Chain of Cytochrome P450 2D6 (Homo sapiens) (P10635 whole entry, looked up): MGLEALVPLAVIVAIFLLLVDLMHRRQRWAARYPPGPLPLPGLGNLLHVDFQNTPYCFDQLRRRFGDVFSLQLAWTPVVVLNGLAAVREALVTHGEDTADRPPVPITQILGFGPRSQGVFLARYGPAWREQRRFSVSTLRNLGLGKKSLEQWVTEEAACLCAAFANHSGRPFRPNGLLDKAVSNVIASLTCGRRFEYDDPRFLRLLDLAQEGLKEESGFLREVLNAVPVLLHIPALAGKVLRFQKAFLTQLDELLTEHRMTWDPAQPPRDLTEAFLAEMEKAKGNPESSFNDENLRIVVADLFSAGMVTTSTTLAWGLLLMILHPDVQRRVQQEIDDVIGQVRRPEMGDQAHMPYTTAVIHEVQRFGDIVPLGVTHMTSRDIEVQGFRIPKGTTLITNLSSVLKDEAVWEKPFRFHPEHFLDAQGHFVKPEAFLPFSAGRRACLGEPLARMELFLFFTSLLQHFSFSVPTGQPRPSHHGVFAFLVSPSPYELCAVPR
Chain of Voltage-gated inwardly rectifying potassium channel KCNH2 (Homo sapiens) (Q12809 whole entry, looked up): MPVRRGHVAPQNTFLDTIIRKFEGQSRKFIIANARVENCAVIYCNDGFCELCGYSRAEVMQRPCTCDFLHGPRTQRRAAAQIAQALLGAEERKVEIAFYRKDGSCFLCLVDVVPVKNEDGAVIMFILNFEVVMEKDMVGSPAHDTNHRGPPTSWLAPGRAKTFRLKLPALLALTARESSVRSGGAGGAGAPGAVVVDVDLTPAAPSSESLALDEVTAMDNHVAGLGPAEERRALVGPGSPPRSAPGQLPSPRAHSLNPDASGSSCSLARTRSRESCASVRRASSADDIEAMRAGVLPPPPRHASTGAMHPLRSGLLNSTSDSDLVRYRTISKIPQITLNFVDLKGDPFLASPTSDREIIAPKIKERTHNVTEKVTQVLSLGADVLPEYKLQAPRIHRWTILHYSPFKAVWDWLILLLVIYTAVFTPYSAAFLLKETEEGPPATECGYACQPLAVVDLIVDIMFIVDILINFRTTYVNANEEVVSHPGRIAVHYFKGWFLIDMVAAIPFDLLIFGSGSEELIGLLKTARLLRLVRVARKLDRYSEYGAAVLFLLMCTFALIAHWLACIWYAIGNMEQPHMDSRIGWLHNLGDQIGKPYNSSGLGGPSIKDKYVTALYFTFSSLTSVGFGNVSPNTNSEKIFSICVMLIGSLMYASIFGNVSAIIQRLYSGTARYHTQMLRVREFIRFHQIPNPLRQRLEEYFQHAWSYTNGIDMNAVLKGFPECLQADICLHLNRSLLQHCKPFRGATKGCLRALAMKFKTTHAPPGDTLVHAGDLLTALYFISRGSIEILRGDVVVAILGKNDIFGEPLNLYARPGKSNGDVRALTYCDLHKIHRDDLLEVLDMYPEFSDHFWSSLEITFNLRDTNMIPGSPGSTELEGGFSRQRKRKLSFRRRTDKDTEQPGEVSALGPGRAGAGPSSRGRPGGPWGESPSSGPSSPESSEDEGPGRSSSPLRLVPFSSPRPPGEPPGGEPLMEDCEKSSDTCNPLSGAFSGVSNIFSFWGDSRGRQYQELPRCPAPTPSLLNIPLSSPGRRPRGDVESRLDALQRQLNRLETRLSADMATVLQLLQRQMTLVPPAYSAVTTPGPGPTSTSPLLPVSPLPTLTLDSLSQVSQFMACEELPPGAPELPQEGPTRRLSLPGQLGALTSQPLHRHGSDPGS
Chain of Cytochrome P450 2C19 (Homo sapiens) (P33261 whole entry, looked up): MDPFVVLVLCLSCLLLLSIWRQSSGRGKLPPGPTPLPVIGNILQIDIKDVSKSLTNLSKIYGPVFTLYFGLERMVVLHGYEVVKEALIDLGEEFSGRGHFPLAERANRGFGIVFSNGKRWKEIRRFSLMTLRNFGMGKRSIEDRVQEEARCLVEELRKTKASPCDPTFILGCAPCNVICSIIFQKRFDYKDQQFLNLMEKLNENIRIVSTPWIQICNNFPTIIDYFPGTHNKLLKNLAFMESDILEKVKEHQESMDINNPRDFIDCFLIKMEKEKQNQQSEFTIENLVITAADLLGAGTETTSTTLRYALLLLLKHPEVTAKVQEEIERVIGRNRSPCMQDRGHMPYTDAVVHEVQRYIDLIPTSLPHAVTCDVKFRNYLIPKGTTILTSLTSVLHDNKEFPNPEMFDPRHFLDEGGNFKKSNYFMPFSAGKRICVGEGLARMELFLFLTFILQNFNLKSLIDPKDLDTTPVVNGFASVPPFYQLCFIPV
Chain of Cytochrome P450 2C9 (Homo sapiens) (P11712 whole entry, looked up): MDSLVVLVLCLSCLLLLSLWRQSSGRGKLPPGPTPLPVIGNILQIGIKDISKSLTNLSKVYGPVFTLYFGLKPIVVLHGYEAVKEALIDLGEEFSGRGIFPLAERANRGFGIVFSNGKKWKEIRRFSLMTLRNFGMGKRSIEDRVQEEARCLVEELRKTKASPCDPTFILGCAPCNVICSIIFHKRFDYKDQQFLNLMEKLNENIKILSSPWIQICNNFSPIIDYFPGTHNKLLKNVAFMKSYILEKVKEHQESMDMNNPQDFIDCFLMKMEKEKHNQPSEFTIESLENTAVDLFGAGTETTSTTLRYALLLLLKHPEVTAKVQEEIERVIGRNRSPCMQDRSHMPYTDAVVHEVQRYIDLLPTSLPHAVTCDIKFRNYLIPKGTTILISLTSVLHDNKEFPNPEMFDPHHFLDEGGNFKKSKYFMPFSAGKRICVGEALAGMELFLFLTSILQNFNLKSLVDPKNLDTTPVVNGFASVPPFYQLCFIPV

For CCCN, the Potency [1] was “inactive”, the Potency [2] was “inactive” and the Potency [3] was “inactive”. The Potency [4] was “inactive”, the Potency [5] was “inactive” and the Potency [6] was “inactive”.

In the case of CCCCC(CC)COC(=O)OOC(C)(C)C (stereo not given), the Potency [1] is reported as “inactive”, the Potency [2] is reported as “inactive” and the Potency [7] is reported as “inactive”. For the same molecule, the Potency [3] was “inactive”, the Potency [4] was “inactive” and the Potency [5] was “inactive”. For the same molecule, the Potency [6] was “inactive”.

For Cc1cc2c3c(c1)C(c1ccccc1)=N[C@@H](NC(=O)c1ccncc1)C(=O)N3CC2, the Potency [1] was “inactive”, the Potency [2] was “inactive” and the Potency [7] was 39.9 µM (active). For the same molecule, the Potency [3] was 25.2 µM (active), the Potency [4] was 31.7 µM (active) and the Potency [6] was 1.12 µM (active).

In the case of ClC1=C(Cl)[C@]2(Cl)[C@H]3[C@H]([C@@H]4C=C[C@H]3C4)[C@@]1(Cl)C2(Cl)Cl, the Potency [1] is reported as “inactive”, the Potency [2] is reported as “inactive” and the Potency [7] is reported as 35.5 µM (active) and inactive. The Potency [3] was “inactive and 35.6 µM (active)”, the Potency [4] was “inactive” and the Potency [8] was “inactive”. The Potency [6] was 252 nM (active) and 399 nM (active).

With CC(=O)[O-].CC(=O)[O-].O.O.O.[Pb+2] the Potency [5] was “inactive”.

In the case of [Cl-].[Cl-].[Sn+2], the Potency [5] is reported as “inactive”.

In the case of COP(=O)(OC)Oc1ccc([N+](=O)[O-])cc1, the Potency [7] is reported as 25.2 µM (active), the Potency [3] is reported as 20 µM (active) and the Potency [4] is reported as “inactive”. For the same molecule, the Potency [8] was “inactive”, the Potency [5] was “inactive” and the Potency [6] was “inactive”.

CCCCn1cc[n+](C)c1 (tested in a mixture with another compound) was tested, and the Potency [5] was “inactive”.

With COc1ccc(Cc2nccc3cc(OC)c(OC)cc23)cc1OC the Potency [8] was “inactive” and the Potency [5] was “inactive”.

CC(=O)[O-].CC(=O)[O-].CC(=O)[O-].[Sb+3] was tested, and the activity change, negative = inhibition [5] was 0.0833% [at 2.72 µM] (inactive).

In the case of CN1CCc2cc3c(cc2C1O)OCO3 (stereo not given), the Potency [7] is reported as 2.01 µM (active), the Potency [4] is reported as “inactive” and the Potency [8] is reported as 40.2 µM (active). The Potency [5] was “inactive” and the Potency [6] was “inactive”.

CN was tested, and the Potency [5] was “inactive”.

CNC(=O)Oc1cc(C)cc(C(C)C)c1 was tested, and the Potency [2] was 5.03 µM (active), the Potency [7] was 39.9 µM (active) and the Potency [3] was 20 µM (active). For the same molecule, the Potency [4] was “inactive”, the Potency [8] was 20 µM (active) and the Potency [5] was “inactive”. For the same molecule, the Potency [6] was “inactive”.

For CC(Cc1ccc(O)cc1)NCC(O)c1cc(O)cc(O)c1 (stereo not given), the Potency [7] was 9.77 µM (active), the Potency [3] was “inactive” and the Potency [4] was “inactive”. The Potency [8] was “inactive”, the Potency [5] was “inactive” and the Potency [6] was “inactive”.

With CC1CN1 (stereo not given) the Potency [1] was “inactive”, the Potency [2] was “inactive” and the Potency [4] was “inactive”. The Potency [5] was “inactive” and the Potency [6] was “inactive”.

For CC(=O)[O-].CC(=O)[O-].[Co+2], the Potency [5] was “inactive”.

With CC(C)=CCN1CC[C@@]2(C)c3cc(O)ccc3C[C@@H]1[C@@H]2C the Potency [2] was “inactive”, the Potency [3] was 78.5 µM (active) and the Potency [4] was “inactive”. For the same molecule, the Potency [8] was “inactive” and the Potency [6] was “inactive”.

For O=S(=O)(O)F, the Potency [2] was “inactive”, the Potency [7] was “inactive” and the Potency [4] was “inactive”. For the same molecule, the Potency [8] was “inactive” and the Potency [5] was “inactive”.

In the case of O=[N+]([O-])c1cccc2cccc([N+](=O)[O-])c12, the Potency [2] is reported as “inactive”, the Potency [7] is reported as “inactive” and the Potency [4] is reported as “inactive”. The Potency [5] was “inactive”.

O.O.O.O.O.O.O.O=S(=O)([O-])[O-].[Co+2] was tested, and the Potency [5] was “inactive”.

With O.O.O.O.O.O.O=S(=O)([O-])[O-].[Ni+2] the Potency [5] was “inactive”.

With CCCCn1cc[n+](C)c1.[Cl][Fe-]([Cl])([Cl])[Cl] the Potency [5] was “inactive”.

For CCCC[N+]1(C)CCCC1 (tested in a mixture with another compound), the Potency [3] was “inactive”, the Potency [4] was “inactive” and the Potency [5] was “inactive”. The Potency [6] was “inactive”.

With COc1ccc2[nH]cc(CCN(C(C)C)C(C)C)c2c1 the Potency [7] was 4.09 µM (active), the Potency [3] was “inactive” and the Potency [4] was “inactive”. The Potency [8] was 40.9 µM (active), the Potency [5] was 28.2 µM (active) and the Potency [6] was “inactive”.

CC(=O)[O-].CC(=O)[O-].CC(=O)[O-].[Cr+3] was tested, and the Potency [5] was “inactive”.

For CCC1(CC)C(=O)N=C(O)NC1=O, the Potency [2] was “inactive”, the Potency [7] was “inactive” and the Potency [3] was “inactive”. The Potency [4] was “inactive”, the Potency [8] was “inactive” and the Potency [5] was “inactive”. For the same molecule, the Potency [6] was “inactive”.

In the case of Oc1ccc2[nH]cc(CCCCN3CC=C(c4ccccc4)CC3)c2c1, the Potency [5] is reported as 2.68 µM (active).

For C1=CCC=C1, the Potency [5] was “inactive”.

In the case of C[C@]12CC[C@H]3[C@@H](CCC4=CC(=O)CC[C@@H]43)[C@@H]1CC[C@@H]2OC(=O)CCc1ccco1, the Potency [2] is reported as “inactive”, the Potency [7] is reported as “inactive” and the Potency [3] is reported as “inactive”. For the same molecule, the Potency [4] was 17.4 µM (active), the Potency [8] was “inactive” and the Potency [5] was 10.7 µM (active).

With [Cl-].[Cl-].[Cl-].[Yb+3] the Potency [5] was “inactive”.

With COP(=O)(OC)O/C(=C\Cl)c1cc(Cl)c(Cl)cc1Cl the Potency [2] was “inactive”, the Potency [7] was 79.6 µM (active) and the Potency [3] was 5.03 µM (active). The Potency [4] was 44.8 µM (active), the Potency [8] was 1.42 µM (active) and the Potency [5] was “inactive”.

For C[C@H]1[C@H](c2ccc(Cl)cc2)SC(=O)N1C(=O)NC1CCCCC1, the Potency [2] was “inactive”, the Potency [7] was “inactive” and the Potency [3] was 5.03 µM (active). The Potency [4] was 10 µM (active), the Potency [8] was 35.6 µM (active) and the Potency [5] was 38.9 µM (active). For the same molecule, the Potency [6] was 7.96 µM (active).

CC(=O)O.CC(=O)O.CC(=O)O.CC(=O)O.CC(=O)O.CC(=O)O.CC(=O)O.O.O.[Cr].[Cr].[Cr] was tested, and the Potency [5] was “inactive”.

With CC(=O)[O][Pb]([c]1ccccc1)([c]1ccccc1)[c]1ccccc1 the Potency [2] was “inactive”, the Potency [7] was 22.4 µM (active) and the Potency [4] was 3.17 µM (active). The Potency [8] was 39.9 µM (active) and the Potency [6] was 10 µM (active).

For Oc1cc(Cl)cc(Cl)c1, the Potency [2] was “inactive”, the Potency [7] was 71.7 µM (active) and the Potency [3] was “inactive”. The Potency [8] was 32 µM (active), the Potency [5] was “inactive” and the Potency [6] was “inactive”.

With CCCCCON=O the Potency [2] was “inactive”, the Potency [7] was “inactive” and the Potency [3] was “inactive”. For the same molecule, the Potency [4] was “inactive”, the Potency [8] was “inactive” and the Potency [5] was “inactive”. For the same molecule, the Potency [6] was “inactive”.

For CCn1cc[n+](C)c1 (tested in a mixture with another compound), the Potency [7] was “inactive”, the Potency [4] was “inactive” and the Potency [8] was “inactive”. For the same molecule, the Potency [5] was “inactive” and the Potency [6] was “inactive”.

In the case of OCC(Br)CBr (stereo not given), the Potency [1] is reported as “inactive”, the Potency [2] is reported as “inactive” and the Potency [4] is reported as “inactive”. For the same molecule, the Potency [5] was “inactive” and the Potency [6] was “inactive”.

In the case of [C-]1=CC=CC1.[Cl][Zr+2][Cl].c1cc[cH-]c1, the Potency [5] is reported as “inactive”.

For O=[N+]([O-])[O-].[Tl+], the Potency [5] was “inactive”.

For CN1CCc2cc(Cl)c(O)cc2[C@H]2c3ccccc3CC[C@@H]21, the Potency [2] was “inactive”, the Potency [7] was 0.0078 µM (active) and the Potency [3] was “inactive”. For the same molecule, the Potency [4] was “inactive”, the Potency [8] was “inactive” and the Potency [5] was 9.52 µM (active). The Potency [6] was “inactive”.

In the case of CCOP(=O)(OCC)Oc1nc(Cl)c(Cl)cc1Cl, the Potency [7] is reported as 5.61 µM (active), the Potency [3] is reported as 3.15 µM (active) and the Potency [4] is reported as 35.4 µM (active). The Potency [8] was 1.58 µM (active), the Potency [5] was “inactive” and the Potency [6] was “inactive”.

CC(=O)[O-].CC(=O)[O-].O.O.[Zn+2] was tested, and the Potency [5] was “inactive”.
